These results are taken from ChEMBL document CHEMBL3988442, “University of Dundee, Small-Polar-MMV Screening Library” (2021).

Set-up in all cases: scale not given: direction of the effect not stated beside the values
In assay [1] the target is Protein translocase subunit SecA (Escherichia coli (strain K12)) (UniProt P10408). The assay can be described thus: Assay to Identify E. coli SecA ATPase Inhibitors. Type of assay: functional. The note with it: 30 µM.
The target of assay [2] is T1, Ubiquitin-activating enzyme e1, putative (Leishmania donovani (strain BPK282A1)) (UniProt E9BSI1).
T1 sequence (whole entry): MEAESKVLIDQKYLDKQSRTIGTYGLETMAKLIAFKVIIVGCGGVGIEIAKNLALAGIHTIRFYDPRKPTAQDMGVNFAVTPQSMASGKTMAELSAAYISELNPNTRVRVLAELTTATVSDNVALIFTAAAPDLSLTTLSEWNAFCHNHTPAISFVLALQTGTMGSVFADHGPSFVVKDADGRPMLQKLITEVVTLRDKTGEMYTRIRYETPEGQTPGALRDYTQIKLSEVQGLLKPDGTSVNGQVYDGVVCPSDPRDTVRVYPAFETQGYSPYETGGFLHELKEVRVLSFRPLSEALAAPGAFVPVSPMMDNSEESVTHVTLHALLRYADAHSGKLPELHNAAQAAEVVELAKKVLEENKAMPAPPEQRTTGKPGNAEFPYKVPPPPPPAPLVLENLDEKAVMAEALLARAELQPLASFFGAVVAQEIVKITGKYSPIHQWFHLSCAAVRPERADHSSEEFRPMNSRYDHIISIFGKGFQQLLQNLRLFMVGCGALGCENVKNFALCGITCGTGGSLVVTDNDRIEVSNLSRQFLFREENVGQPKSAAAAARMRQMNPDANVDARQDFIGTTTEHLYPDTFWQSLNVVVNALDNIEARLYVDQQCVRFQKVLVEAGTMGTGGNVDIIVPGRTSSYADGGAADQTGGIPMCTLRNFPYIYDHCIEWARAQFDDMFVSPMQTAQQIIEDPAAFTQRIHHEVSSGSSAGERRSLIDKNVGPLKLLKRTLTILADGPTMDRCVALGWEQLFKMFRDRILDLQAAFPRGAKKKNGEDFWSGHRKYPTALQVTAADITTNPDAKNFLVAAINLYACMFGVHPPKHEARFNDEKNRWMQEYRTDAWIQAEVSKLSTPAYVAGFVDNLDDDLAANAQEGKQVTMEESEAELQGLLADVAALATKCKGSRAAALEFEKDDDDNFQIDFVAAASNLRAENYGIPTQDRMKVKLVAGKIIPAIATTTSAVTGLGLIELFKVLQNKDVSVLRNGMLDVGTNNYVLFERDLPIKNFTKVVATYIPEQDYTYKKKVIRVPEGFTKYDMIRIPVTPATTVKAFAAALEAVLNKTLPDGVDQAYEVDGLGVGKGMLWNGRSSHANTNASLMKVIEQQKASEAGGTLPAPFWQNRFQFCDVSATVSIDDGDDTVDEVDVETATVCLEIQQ
The assay can be described thus: Leishmania donovani Ubiquitin Activating Enzyme (LdE1). The note with it: 30 µM. Type of assay: functional.

Assay [3] addresses T2, Aspartate--tRNA(Asp/Asn) ligase (Mycobacterium tuberculosis (strain ATCC 25618 / H37Rv)) (UniProt P9WFW3).
T2 sequence (whole entry): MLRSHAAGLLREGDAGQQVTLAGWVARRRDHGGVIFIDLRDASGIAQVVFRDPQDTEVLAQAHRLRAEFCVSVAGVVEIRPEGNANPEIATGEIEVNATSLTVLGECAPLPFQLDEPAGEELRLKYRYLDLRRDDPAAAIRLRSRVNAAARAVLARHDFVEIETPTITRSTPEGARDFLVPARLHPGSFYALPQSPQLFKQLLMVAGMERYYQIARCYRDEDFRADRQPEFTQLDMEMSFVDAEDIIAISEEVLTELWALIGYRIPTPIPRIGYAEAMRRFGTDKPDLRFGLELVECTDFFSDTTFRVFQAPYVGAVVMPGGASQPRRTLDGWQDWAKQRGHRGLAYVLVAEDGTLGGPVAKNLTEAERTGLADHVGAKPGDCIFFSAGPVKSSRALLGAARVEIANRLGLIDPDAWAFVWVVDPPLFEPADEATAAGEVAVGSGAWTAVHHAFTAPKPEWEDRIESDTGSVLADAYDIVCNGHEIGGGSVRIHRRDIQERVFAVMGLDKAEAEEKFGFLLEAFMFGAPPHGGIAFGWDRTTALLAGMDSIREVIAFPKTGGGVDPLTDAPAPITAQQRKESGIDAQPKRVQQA
The experiment in a line: Assay for Asp RNA synthetase-1 from Mycobacterium tuberculosis. Type of assay: functional. The note with it: 30 µM.

Assay [4] deals with AMP-activated protein kinase, AMPK (Homo sapiens) (UniProt P54646+O43741+P54619+Q9UGJ0+Q9Y478+Q13131+Q9UGI9). The experiment in a line: AMP-dependent Kinase enzyme assay. An in vitro enzyme assay that detects ADP turnover that is directly proportional to AMPK activity. This uses naive AMPK that is activated during the assay with MK-8722. Type of assay: functional. The note with it: 30 µM.

For assay [5], the target named is Sialic acid-binding Ig-like lectin 9 (Homo sapiens) (UniProt Q9Y336). The assay can be described thus: Hs-Siglec9 ALPHAscreen SOP 20170721. The note with it: 10 µM. A general note: Alpha assays give light when donor and acceptor beads are brought close together.
Chain of Sialic acid-binding Ig-like lectin 9 (Homo sapiens) (Q9Y336 whole entry): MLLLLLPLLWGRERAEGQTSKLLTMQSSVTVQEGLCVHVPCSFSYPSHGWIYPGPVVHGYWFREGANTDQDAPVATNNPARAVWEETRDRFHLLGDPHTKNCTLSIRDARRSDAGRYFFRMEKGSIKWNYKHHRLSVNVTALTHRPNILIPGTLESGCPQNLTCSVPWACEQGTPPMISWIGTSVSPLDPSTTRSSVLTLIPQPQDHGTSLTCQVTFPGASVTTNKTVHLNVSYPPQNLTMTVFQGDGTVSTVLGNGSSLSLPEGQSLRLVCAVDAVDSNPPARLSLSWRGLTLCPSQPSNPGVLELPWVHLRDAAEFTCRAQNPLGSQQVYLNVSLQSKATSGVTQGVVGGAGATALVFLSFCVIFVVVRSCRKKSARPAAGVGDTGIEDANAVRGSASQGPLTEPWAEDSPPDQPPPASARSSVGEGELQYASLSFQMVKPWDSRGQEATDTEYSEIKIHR
For another assay, the system named is Trypanosoma cruzi. The assay can be described thus: Trypanosoma cruzi phosphomannomutase and mannose-1-phosphate guanylyltransferase assay. Type of assay: functional. The note with it: 10 µM.
The target in assay [6] is T3, Arginase-2, mitochondrial (Homo sapiens) (UniProt P78540).
T3 sequence (whole entry): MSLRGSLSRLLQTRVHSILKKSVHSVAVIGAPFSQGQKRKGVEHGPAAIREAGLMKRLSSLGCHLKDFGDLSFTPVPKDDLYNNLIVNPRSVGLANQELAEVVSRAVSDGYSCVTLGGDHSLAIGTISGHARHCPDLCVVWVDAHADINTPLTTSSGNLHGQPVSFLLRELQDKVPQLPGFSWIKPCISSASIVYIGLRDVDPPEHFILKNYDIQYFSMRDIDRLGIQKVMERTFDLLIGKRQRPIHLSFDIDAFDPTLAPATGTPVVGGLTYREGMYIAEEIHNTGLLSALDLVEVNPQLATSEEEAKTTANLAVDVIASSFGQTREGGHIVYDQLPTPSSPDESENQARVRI
The experiment in a line: in vitro enzyme assay to detect the production of urea directly proportional to the activity of Arginase II. Also: in the data most compounds retested in dose-response had high values. Type of assay: functional. The note with it: 33.3 µM.

The target in assay [7] is T4, Proteasome subunit beta (Trypanosoma cruzi) (UniProt O96673).
T4 sequence (whole entry): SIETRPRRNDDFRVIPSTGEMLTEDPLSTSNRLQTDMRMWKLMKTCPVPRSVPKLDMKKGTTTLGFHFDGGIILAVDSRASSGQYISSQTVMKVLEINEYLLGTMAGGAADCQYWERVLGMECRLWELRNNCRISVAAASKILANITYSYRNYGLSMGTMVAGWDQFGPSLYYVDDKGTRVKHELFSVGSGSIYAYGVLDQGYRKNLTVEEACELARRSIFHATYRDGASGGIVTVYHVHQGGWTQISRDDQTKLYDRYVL
The assay can be described thus: Trypanosoma cruzi proteasome chymotrypsin-like activity (TcProtChymo) assay. Also: in the data most compounds retested in dose-response had high values. Type of assay: functional. The note with it: 9.37 µM.

The species entered for the next assay is Homo sapiens. The assay can be described thus: To identify inhibition of the IFN signalling (Jak-Stat) pathway via expression of an eGFP reporter gene under the control of an IFN-stimulated response element (ISRE) containing MxA promoter. Type of assay: functional. The note with it: 30 µM. On the technique in general: In a reporter assay the amount or activity of a reporter protein is the signal.

For assay [8], the target named is Shiga toxin 2 (Escherichia coli O157:H7) (UniProt P09385+P09386). The assay can be described thus: E. coli 0.157:H7 Shiga Toxin SOP - stx2 screening assay. Type of assay: functional. The note with it: 30 µM.
For assay [9], the target named is T5, Tyrosyl-tRNA synthetase, putative (Trypanosoma cruzi (strain CL Brener)) (UniProt Q4DSP6).
T5 sequence (whole entry): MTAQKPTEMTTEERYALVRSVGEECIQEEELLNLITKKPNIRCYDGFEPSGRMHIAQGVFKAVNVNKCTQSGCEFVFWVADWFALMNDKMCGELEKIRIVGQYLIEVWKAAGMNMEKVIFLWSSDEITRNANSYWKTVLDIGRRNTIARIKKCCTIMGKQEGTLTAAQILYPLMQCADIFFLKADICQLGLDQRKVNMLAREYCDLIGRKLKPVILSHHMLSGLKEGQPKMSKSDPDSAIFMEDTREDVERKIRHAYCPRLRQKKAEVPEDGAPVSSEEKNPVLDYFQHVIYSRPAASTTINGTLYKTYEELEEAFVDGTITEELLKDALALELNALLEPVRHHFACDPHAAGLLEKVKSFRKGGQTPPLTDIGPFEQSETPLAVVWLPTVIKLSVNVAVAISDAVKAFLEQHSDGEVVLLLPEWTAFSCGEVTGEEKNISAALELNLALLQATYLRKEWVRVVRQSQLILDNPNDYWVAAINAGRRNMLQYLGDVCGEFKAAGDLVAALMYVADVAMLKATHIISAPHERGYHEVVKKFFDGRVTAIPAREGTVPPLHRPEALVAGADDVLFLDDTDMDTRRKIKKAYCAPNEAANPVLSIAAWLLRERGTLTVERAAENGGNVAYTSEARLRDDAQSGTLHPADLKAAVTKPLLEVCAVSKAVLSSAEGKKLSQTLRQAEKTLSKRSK
The assay can be described thus: Trypanosoma cruzi tyrosyl tRNA synthetase (TcYRS) _High Tyrosine SOP. Also: in the data most compounds retested in dose-response had high values. Type of assay: functional. The note with it: 30 µM.

Assay [10] concerns the target T5, Tyrosyl-tRNA synthetase, putative (Trypanosoma cruzi (strain CL Brener)). The assay can be described thus: Trypanosoma cruzi tyrosyl tRNA synthetase (TcYRS) SOP. The note with it: 30 µM. Type of assay: functional.
The target of assay [11] is Chromo domain-containing protein 1 (Saccharomyces cerevisiae (strain ATCC 204508 / S288c) (Baker's yeast)) (UniProt P32657). The experiment in a line: ScCHD-1 Enzyme Inhibition Assay. Also: in the data most compounds retested in dose-response had high values. The note with it: 30 µM. Type of assay: functional.
Chain of Chromo domain-containing protein 1 (Saccharomyces cerevisiae (strain ATCC 204508 / S288c) (Baker's yeast)) (P32657 whole entry, the tested form may be a part): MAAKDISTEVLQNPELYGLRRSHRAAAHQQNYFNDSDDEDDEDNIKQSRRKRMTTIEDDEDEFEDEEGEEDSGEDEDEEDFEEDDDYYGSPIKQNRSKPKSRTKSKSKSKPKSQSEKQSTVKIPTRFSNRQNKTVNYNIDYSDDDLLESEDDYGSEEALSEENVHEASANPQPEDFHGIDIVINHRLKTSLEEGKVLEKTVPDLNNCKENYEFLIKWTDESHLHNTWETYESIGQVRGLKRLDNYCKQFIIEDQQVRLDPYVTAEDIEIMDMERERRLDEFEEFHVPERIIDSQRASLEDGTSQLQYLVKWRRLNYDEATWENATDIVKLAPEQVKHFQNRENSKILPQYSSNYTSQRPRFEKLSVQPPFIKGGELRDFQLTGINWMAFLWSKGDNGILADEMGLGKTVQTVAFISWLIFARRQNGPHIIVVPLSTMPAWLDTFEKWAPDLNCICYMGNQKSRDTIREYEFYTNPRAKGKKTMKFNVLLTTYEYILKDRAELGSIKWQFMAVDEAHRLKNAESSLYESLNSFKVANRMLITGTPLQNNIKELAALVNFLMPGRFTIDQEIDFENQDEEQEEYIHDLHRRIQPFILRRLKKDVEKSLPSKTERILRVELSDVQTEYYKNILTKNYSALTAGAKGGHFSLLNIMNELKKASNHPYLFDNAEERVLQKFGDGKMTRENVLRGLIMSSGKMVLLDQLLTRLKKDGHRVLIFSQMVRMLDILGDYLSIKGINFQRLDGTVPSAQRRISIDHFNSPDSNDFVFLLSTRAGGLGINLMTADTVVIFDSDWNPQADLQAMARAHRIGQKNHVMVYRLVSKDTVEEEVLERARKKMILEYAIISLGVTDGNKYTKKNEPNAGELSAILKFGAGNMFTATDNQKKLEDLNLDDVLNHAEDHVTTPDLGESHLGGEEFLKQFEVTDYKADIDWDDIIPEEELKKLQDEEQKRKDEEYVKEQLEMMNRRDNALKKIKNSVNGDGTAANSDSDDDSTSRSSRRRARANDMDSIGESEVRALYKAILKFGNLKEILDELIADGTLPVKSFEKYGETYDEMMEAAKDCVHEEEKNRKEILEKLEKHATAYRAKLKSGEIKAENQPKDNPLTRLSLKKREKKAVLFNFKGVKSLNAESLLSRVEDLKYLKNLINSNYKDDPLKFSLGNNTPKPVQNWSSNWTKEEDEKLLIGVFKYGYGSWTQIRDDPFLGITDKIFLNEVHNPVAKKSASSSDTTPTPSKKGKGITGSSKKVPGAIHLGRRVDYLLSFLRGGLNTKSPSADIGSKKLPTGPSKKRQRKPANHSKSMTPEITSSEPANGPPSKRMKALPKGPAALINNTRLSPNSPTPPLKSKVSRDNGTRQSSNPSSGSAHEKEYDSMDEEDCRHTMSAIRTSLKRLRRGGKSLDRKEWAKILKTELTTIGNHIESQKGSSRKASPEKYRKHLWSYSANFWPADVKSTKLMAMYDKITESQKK

For some of these results: Entries with a potency or affinity are not part of this list.

Chain of Protein translocase subunit SecA (Escherichia coli (strain K12)) (P10408 whole entry): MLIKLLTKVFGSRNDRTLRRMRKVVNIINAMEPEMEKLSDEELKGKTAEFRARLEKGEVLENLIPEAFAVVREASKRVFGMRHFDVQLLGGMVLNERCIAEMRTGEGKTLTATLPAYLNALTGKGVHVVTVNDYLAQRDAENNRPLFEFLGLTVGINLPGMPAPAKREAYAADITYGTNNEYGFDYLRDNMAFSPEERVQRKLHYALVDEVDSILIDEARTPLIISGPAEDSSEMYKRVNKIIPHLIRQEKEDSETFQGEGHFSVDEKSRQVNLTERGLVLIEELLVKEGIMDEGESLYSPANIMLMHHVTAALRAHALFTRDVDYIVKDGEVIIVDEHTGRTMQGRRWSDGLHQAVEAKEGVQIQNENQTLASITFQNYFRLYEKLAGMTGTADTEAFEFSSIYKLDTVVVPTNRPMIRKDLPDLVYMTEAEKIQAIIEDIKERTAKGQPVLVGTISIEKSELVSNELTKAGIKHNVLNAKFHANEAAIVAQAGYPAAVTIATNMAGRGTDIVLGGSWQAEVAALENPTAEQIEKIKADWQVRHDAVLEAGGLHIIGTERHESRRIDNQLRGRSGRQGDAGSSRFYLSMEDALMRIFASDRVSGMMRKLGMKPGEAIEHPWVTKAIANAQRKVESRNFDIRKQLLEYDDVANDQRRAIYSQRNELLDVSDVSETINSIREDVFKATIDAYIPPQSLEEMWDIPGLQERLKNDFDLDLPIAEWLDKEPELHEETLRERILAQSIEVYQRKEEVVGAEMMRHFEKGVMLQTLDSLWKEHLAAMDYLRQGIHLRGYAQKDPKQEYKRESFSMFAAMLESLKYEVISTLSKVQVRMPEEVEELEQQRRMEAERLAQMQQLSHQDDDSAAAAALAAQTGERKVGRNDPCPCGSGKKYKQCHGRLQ

Consider `c1cncc(N2CCOCC3(CCCN(Cc4cccs4)C3)C2)c1` (stereo unspecified), for which the Percent Effect in assay [1] was -5.18%; in [2], 13.5%; in assay [3], 2.95%; in assay [4], 5.95%; in assay [5], -1.9%; in the assay with Trypanosoma cruzi, -0.293%. Also, the Percent Effect in assay [6] amounted to 2.23%; in [7], 10.3%; in the assay filed under Homo sapiens, 4.59%; in assay [8], 14.1%; in assay [9] it was 8.65%; in [10] it was 15.4%. Also, in assay [11], the Percent Effect was -1.37%.
Regarding `O=C(NCC1CC1)[C@H]1C[C@@H]2[C@@H](C1)OCCN2Cc1cccnc1`, the Percent Effect is -2.08% in [1]; -5.33% in [2]; -0.291% in assay [3]; 6.97% in assay [4]; 0.812% in [5]; -1.93% in the assay on Trypanosoma cruzi. Besides, the Percent Effect in assay [6] is -52.5%; in assay [7] it was -2.73%; in the assay filed under Homo sapiens, 9.72%; in [8], -7.08%; in assay [9], -1.04%; in [10], -5%. Also, the Percent Effect in [11] is 4.12%.
As for `COCCN1CCC2(COCc3cnc(N4CCOCC4)nc32)C1` (stereo unspecified), the Percent Effect was -9.09% in assay [1]; 2.67% in assay [2]; -3.07% in assay [3]; 7.61% in assay [4]; -2.45% in [5]; -5.91% in the assay with Trypanosoma cruzi. The Percent Effect in assay [6] is -2.1%; in [7], 2.03%; in the assay filed under Homo sapiens, 21.1%; in assay [8] it was -12%; in [9], -4.25%; in assay [10], -1.28%. Also, the Percent Effect in [11] is -8.27%.
Regarding `CN(C)[C@@H]1CCN(C(=O)Cc2ccc(F)cc2)[C@H]1Cc1cnn(C)c1`, the Percent Effect in assay [1] was -0.511%; in assay [2], 13.3%; in [3] it was 7.04%; in assay [4], 9.81%; in assay [5], -9.25%; in the assay with Trypanosoma cruzi, -4.72%. For the same molecule, the Percent Effect in assay [6] was -1.63%; in assay [7] it was 12.8%; in the assay filed under Homo sapiens, -1.72%; in assay [8], -6.42%; in assay [9], 3.19%; in assay [10], 6.41%. Also, the Percent Effect in assay [11] turned out to be 1.98%.
For `CN(CCc1ccc(F)cc1)Cc1nc2c(cnn2C)c(=O)[nH]1`, the Percent Effect in assay [1] is -6.94%; in [2] it was 21.1%; in assay [3], -1.46%; in [4], -5.8%; in [5] it was 1.02%; with Trypanosoma cruzi, 2.33%. The Percent Effect was -6.47% in [6]; 14.5% in assay [7]; 2.88% in the assay listed under Homo sapiens; 14.7% in assay [8]; 10.3% in assay [9]; 23.5% in assay [10]. Besides, in assay [11], the Percent Effect is -6.22%.
As for `CC(C)CN1C[C@H]2C[C@H](C(=O)Nc3cccnc3)[C@@H](C1)O2`, the Percent Effect was -0.904% in assay [1]; 0% in assay [2]; -0.0153% in assay [3]; 7.32% in assay [4]; -2.44% in assay [5]; -7.33% in the assay with Trypanosoma cruzi. For the same molecule, the Percent Effect is 2.87% in assay [6]; 15.9% in assay [7]; -8.69% in the assay listed under Homo sapiens; -15.6% in assay [8]; 1.08% in assay [9]; 15.4% in [10]. In addition, the Percent Effect in assay [11] was 2.38%.
With `Cn1ccnc1CN1CCC2(CC(=O)N(c3cncnc3)C2)C1` (stereo unspecified), the Percent Effect is -1.68% in [1]; 2.7% in assay [2]; -3.41% in assay [3]; 10% in [4]; 1.79% in [5]; -2.64% in the assay on Trypanosoma cruzi. For the same molecule, the Percent Effect is 2.23% in assay [6]; 21.2% in assay [7]; 2.89% in the assay filed under Homo sapiens; 0.165% in assay [8]; 2.16% in assay [9]; 12.8% in assay [10]. In assay [11], the Percent Effect is 1.86%.
